Reference: PubChem BioAssay AID1159580 (chemical genetic matrix, 2015)
Out of some 5,500 compounds screened, about 2,000 (36%) were called active. About 18% were inconclusive and are not listed. Cut-off read from the data, not from the text of the source: active = normalized growth mostly below about 0.91 (no sharp cut-off); inconclusive = no clear call, values can overlap the other calls; inactive = mostly above about 0.92. The list shows a part of the results.

Test: chemical genetic growth profiling, strain panel (AID 1159580);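 note: tested at 20 µM; growth read once vehicle control cultures reached saturation at 30 °C; 1 = growth at the plate median or of vehicle wells; lower values mean less growth of the strain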
Details: growth OD

Measured: normalized growth

C[C@]12CCC3C(CC[C@H]4C[C@@H](O)CC[C@]34C)C1CCC2=O (some centres undefined)
inactive: S. cerevisiae deletion strains, locus YKL068W, stronger effect = lower value 1.03 | S. cerevisiae deletion strains, locus YKL085W, strain MDH1 (second series), stronger effect = lower value 0.973 | S. cerevisiae deletion strains, locus YKL085W, strain MDH1, stronger effect = lower value 0.973 | S. cerevisiae deletion strains, locus YKL160W, strain elf1, stronger effect = lower value 0.919 | S. cerevisiae deletion strains, locus YKR026C, strain gcn3, stronger effect = lower value 1.06 | S. cerevisiae deletion strains, locus YKR091W, strain srl3, stronger effect = lower value 1.05 | S. cerevisiae deletion strains, locus YLL001W, strain dnm1, stronger effect = lower value 0.923 | S. cerevisiae deletion strains, locus YLL026W, stronger effect = lower value 0.994 | S. cerevisiae deletion strains, locus YLL041C, strain sdh2, stronger effect = lower value 1.04 | S. cerevisiae deletion strains, locus YLR027C, strain aat2, stronger effect = lower value 0.939 | S. cerevisiae deletion strains, locus YLR102C, strain apc9, stronger effect = lower value 1.02 | S. cerevisiae deletion strains, locus YLR113W, strain HOG1, stronger effect = lower value 1.01 | S. cerevisiae deletion strains, locus YLR258W, strain gsy2, stronger effect = lower value 0.945 | S. cerevisiae deletion strains, locus YLR342W, strain FKS1, stronger effect = lower value 0.995 | S. cerevisiae deletion strains, locus YLR370C, strain arc18, stronger effect = lower value 1.04 | S. cerevisiae deletion strains, locus YLR371W, strain rom2, stronger effect = lower value 1.03 | S. cerevisiae deletion strains, locus YLR384C, strain iki3, stronger effect = lower value 1.03 | S. cerevisiae deletion strains, locus YML016C, strain PPZ1, stronger effect = lower value 0.931 | S. cerevisiae deletion strains, locus YML120C, strain ndi1, stronger effect = lower value 0.935 | S. cerevisiae deletion strains, locus YML124C, strain tub3, stronger effect = lower value 0.944 | S. cerevisiae deletion strains, locus YMR058W, strain fet3, stronger effect = lower value 0.943 | S. cerevisiae deletion strains, locus YMR078C, strain ctf18, stronger effect = lower value 0.979 | S. cerevisiae deletion strains, locus YMR125W, strain sto1, stronger effect = lower value 1.06 | S. cerevisiae deletion strains, locus YMR129W, stronger effect = lower value 1.04 | S. cerevisiae deletion strains, locus YMR205C, strain PFK2, stronger effect = lower value 0.94 | S. cerevisiae deletion strains, locus YMR231W, strain pep5, stronger effect = lower value 1.01 | S. cerevisiae deletion strains, locus YMR263W, strain SAP30, stronger effect = lower value 0.925 | S. cerevisiae deletion strains, locus YMR307W, strain GAS1, stronger effect = lower value 0.963 | S. cerevisiae deletion strains, locus YNL183C, strain NPR1, stronger effect = lower value 0.874 | S. cerevisiae deletion strains, locus YNL209W, strain ssb2, stronger effect = lower value 0.965 | S. cerevisiae deletion strains, locus YNL248C, strain rpa49, stronger effect = lower value 0.888 | S. cerevisiae deletion strains, locus YNL250W, strain rad50, stronger effect = lower value 0.934 | S. cerevisiae deletion strains, locus YNL271C, strain bni1, stronger effect = lower value 0.94 | S. cerevisiae deletion strains, locus YNL322C, strain KRE1 (second series), stronger effect = lower value 1.03 | S. cerevisiae deletion strains, locus YNR049C, strain mso1, stronger effect = lower value 1.04 | S. cerevisiae deletion strains, locus YOL012C, strain htz1 1.94 | S. cerevisiae deletion strains, locus YOR061W, strain CKA2, stronger effect = lower value 0.91 | S. cerevisiae deletion strains, locus YOR080W, strain dia2, stronger effect = lower value 1.02 | S. cerevisiae deletion strains, locus YOR106W, strain vam3, stronger effect = lower value 0.909 | S. cerevisiae deletion strains, locus YOR136W, strain idh2, stronger effect = lower value 0.999 | S. cerevisiae deletion strains, locus YOR144C, strain elg1, stronger effect = lower value 0.973 | S. cerevisiae deletion strains, locus YOR231W, strain MKK1, stronger effect = lower value 0.888 | S. cerevisiae deletion strains, locus YOR265W, strain rbl2, stronger effect = lower value 0.968 | S. cerevisiae deletion strains, locus YOR316C, strain cot1, stronger effect = lower value 0.96 | S. cerevisiae deletion strains, locus YPL051W, strain arl3, stronger effect = lower value 0.926 | S. cerevisiae deletion strains, locus YPL078C, strain atp4, stronger effect = lower value 0.898 | S. cerevisiae deletion strains, locus YPL240C, strain hsp82, stronger effect = lower value 1.01 | S. cerevisiae deletion strains, locus YPL241C, strain CIN2, stronger effect = lower value 0.975 | S. cerevisiae deletion strains, locus YPL256C, strain CLN2, stronger effect = lower value 0.951 | S. cerevisiae deletion strains, locus YPR119W, strain clb2, stronger effect = lower value 1.04 | S. cerevisiae deletion strains, locus YPR141C, strain kar3, stronger effect = lower value 1.03
active: S. cerevisiae deletion strains, locus YKL190W, strain CNB1, stronger effect = lower value 0.862 | S. cerevisiae deletion strains, locus YKR001C, strain vps1, stronger effect = lower value 0.899 | S. cerevisiae deletion strains, locus YLR039C, strain RIC1, stronger effect = lower value 0.388 | S. cerevisiae deletion strains, locus YLR058C, strain SHM2, stronger effect = lower value 0.799 | S. cerevisiae deletion strains, locus YLR221C, strain rsa3, stronger effect = lower value 0.86 | S. cerevisiae deletion strains, locus YLR262C, strain YPT6 (second series), stronger effect = lower value 0.435 | S. cerevisiae deletion strains, locus YLR262C, strain YPT6, stronger effect = lower value 0.413 | S. cerevisiae deletion strains, locus YLR268W, strain sec22, stronger effect = lower value 0.834 | S. cerevisiae deletion strains, locus YLR320W, strain mms22, stronger effect = lower value 0.606 | S. cerevisiae deletion strains, locus YLR330W, strain CHS5, stronger effect = lower value 0.87 | S. cerevisiae deletion strains, locus YLR342W, strain FKS1 (second series), stronger effect = lower value 0.733 | S. cerevisiae deletion strains, locus YLR357W, strain rsc2, stronger effect = lower value 1.16 [resistant] | S. cerevisiae deletion strains, locus YLR418C, strain cdc73, stronger effect = lower value 0.589 | S. cerevisiae deletion strains, locus YML032C, strain rad52, stronger effect = lower value 0.744 | S. cerevisiae deletion strains, locus YMR223W, strain ubp8, stronger effect = lower value 0.794 | S. cerevisiae deletion strains, locus YNL067W, strain RPL9B, stronger effect = lower value 0.825 | S. cerevisiae deletion strains, locus YNL071W, strain lat1, stronger effect = lower value 0.663 | S. cerevisiae deletion strains, locus YNL153C, strain GIM3, stronger effect = lower value 0.747 | S. cerevisiae deletion strains, locus YNL233W, strain BNI4, stronger effect = lower value 0.747 | S. cerevisiae deletion strains, locus YNL298W, strain CLA4, stronger effect = lower value 0.869 | S. cerevisiae deletion strains, locus YNL307C, strain MCK1, stronger effect = lower value 0.366 | S. cerevisiae deletion strains, locus YNL322C, strain KRE1, stronger effect = lower value 0.908 | S. cerevisiae deletion strains, locus YNR052C, strain pop2, stronger effect = lower value 0.768 | S. cerevisiae deletion strains, locus YOL006C, strain TOP1, stronger effect = lower value 0.425 | S. cerevisiae deletion strains, locus YOL147C, strain pex11, stronger effect = lower value 0.803 | S. cerevisiae deletion strains, locus YOR001W, strain rrp6, stronger effect = lower value 0.847 | S. cerevisiae deletion strains, locus YOR069W, strain VPS5, stronger effect = lower value 0.913 | S. cerevisiae deletion strains, locus YOR070C, strain gyp1, stronger effect = lower value 0.903 | S. cerevisiae deletion strains, locus YOR083W, strain WHI5, stronger effect = lower value 0.882 | S. cerevisiae deletion strains, locus YOR184W, strain ser1, stronger effect = lower value 0.363 | S. cerevisiae deletion strains, locus YOR270C, strain vph1, stronger effect = lower value 0.682 | S. cerevisiae deletion strains, locus YOR290C, strain snf2, stronger effect = lower value 0.831 | S. cerevisiae deletion strains, locus YPL055C, strain LGE1, stronger effect = lower value 0.677 | S. cerevisiae deletion strains, locus YPL106C, strain sse1, stronger effect = lower value 1.32 [resistant] | S. cerevisiae deletion strains, locus YPR163C, strain tif3, stronger effect = lower value 0.856 | S. cerevisiae deletion strains, locus YPR167C, strain met16, stronger effect = lower value 0.814 | S. cerevisiae deletion strains, strain wtn01, stronger effect = lower value 0.849 | S. cerevisiae strains, strain wild type, stronger effect = lower value 0.815
